# The list is not random: actives were taken first. Their share in the collection is about 8.1%.
# RORg inh = blocks mouse ROR gamma transcriptional activity; Potency, µM (top dose mostly 53.6 µM), hits mostly inhibitors; Drosophila S2 Gal4-RORgamma UAS-luciferase reporter, 20 h; AID 2551; actives 5.4% (n = 310,000); P51450; further: nearly all actives have a fitted effect of over 60% in size
# Target sequence (P51450 whole entry, looked up, the tested form may be a part): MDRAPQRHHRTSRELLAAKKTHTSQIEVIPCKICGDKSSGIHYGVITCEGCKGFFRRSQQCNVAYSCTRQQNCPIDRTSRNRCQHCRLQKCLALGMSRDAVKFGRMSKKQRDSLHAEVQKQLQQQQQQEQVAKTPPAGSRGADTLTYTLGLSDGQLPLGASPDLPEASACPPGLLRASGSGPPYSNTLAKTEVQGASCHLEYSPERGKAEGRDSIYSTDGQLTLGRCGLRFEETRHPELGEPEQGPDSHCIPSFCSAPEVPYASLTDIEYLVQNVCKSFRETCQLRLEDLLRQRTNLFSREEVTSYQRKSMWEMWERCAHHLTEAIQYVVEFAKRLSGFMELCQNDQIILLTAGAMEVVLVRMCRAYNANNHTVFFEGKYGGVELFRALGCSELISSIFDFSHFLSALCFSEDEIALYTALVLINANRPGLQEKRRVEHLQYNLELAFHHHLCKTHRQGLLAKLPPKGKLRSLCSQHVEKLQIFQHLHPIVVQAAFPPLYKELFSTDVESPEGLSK
#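 Luminescence from a UAS-regulated Photinus luciferase reporter in stably transfected Drosophila Schneider cells is measured; decreased signal marks ROR gamma inhibition. Fusion expression is induced by 700 uM copper sulfate for 20 hr.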
# Epigenetic reg = regulators of epigenetic silencing causing reporter derepression in mouse cells. murine LDR cells, GFP reporter derepression, 30 h. Potency, µM (top dose mostly 53.9 µM), actives largely listed as activators. actives 0.2% (n = 280,000); further: nearly all actives have a fitted effect of over 60% in size
#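 GFP-positive cell count by laser-scanning cytometry (objects 20–120 um) after 30 h, 37 C compound exposure of murine LDR cells; reporter is CMV-GFP integrated at a silenced locus, inducible by HDAC or DNMT inhibitors.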
# VP16 counter = Gal4-VP16 reporter inhibition counter-screen. Drosophila S2 Gal4-VP16 UAS-luciferase, luminescence, 20 h. actives 3.5% (n = 310,000). Potency, µM (titrated, usually from 53.6 µM), actives largely listed as inhibitors;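 further: Gal4-VP16 expression switched on by copper sulfate through the metallothionein promoter; nearly all actives have a fitted effect of over 50% in size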
# PINK1 expr mod = PINK1 expression modulation; AID 624263; Potency, µM (highest dose often 76.6 µM), actives largely listed as activators; actives 0.2% (n = 410,000); PINK1 immunofluorescence, high-content cytometry, 24 h; active means well fitted activation curve with a large enough effect; inconclusive means small, poorly fitted or top-dose-only effect; cell line not stated here; further: nearly all actives have a fitted effect of over 65% in size
#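 Stable cell line treated 24 h with compounds at 5 concentrations (CCCP controls), then fixed and immunostained for PINK1 plus nuclear and cell stains; PINK1 immunofluorescence quantified by laser-scanning microplate cytometry.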
# Sfp inh = blocks B. subtilis Sfp PPTase activity | Q9F4F7 | Biochemical Sfp PPTase activity, qHTS | Potency, µM, actives largely listed as inhibitors | actives 3.5% (n = 310,000) | AID 1490;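 further: the enzyme is Sfp with the accession as filed and its product quenches rhodamine fluorescence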
#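 With Hepes-Na pH 7.6 buffer containing 10 mM MgCl2, Sfp (15 nM) modified BHQ-2-YbbR (12.5 uM) using rhodamine-CoA (5 uM). Two reads 30 minutes apart at 525/598 nm yielded each well's rate.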
# ClpP mod = qHTS Assay for Activators of ClpP. actives 1.9% (n = 340,000). Potency, µM (top dose mostly 57.5 µM). AID 651965, 2013. purified B. subtilis ClpP, FRET peptide cleavage, 20 min; active means well fitted falling curve with a large enough effect; inconclusive means small, poorly fitted or top-dose-only effect; inactive means no such curve, though single readings can be large or run the other way; further: the source files actives as falling curves though it sought activators and does not explain the sign; nearly all actives have a fitted effect of over 65% in size
# Target sequence (P80244 whole entry, looked up): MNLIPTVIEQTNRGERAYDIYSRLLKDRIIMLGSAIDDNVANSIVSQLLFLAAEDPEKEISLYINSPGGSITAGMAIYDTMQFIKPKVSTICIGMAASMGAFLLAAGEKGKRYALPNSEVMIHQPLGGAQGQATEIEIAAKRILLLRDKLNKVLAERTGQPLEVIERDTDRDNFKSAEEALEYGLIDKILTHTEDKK
#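 Buffer: 100 mM Tris/HCl pH8, 100 mM KCl, 0.05% low protease BSA, 2.5% glycerol, 0.01% Tween-20. ClpP 10 microg/mL final; 20 min RT; delta FRET normalized to ADEP and DMSO controls.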
# Hits are given with their value; . = inactive; ? = inconclusive; / = not tested or not shown; ! = not active in a repeat; [ ] = dose if it differs, or a comment. Unless noted, the call rests on the fitted dose curve; in most records, active means well fitted curve in the direction sought with a large enough effect; inconclusive means small, poorly fitted or top-dose-only effect, or another doubt; inactive means no such curve, though single readings can be large; an effect the other way counts as inactive or inconclusive.
SMILES,RORg inh,Epigenetic reg,VP16 counter,PINK1 expr mod,Sfp inh,ClpP mod
CC1Cc2c(cnc3c2CN(C)CC3)CO1 (stereo unspecified),.[10 µM],.[10.1 µM],.[10 µM],/,.,/
CCN(CC)c1ccc(C=C2C(=O)N(C)C(=S)N(C)C2=O)o1,.,.,.,.,.,.
C/C=C1\C[N@@+]2(C)CC[C@@]34C(=C(C=O)[C@H]1C[C@H]32)Nc1ccccc14,.,.,.,/,35µM,/
Cn1cccc1/C=C1\C(=O)NC(=O)N(CCC2=CCCCC2)C1=O,.,.,.,.,.,/
c1ccc(-c2ccc(C(c3ccccc3)n3ccnc3)cc2)cc1 (stereo unspecified),10µM!,.,?,?,?,.
CCOC(=O)c1cc(CC)sc1/N=C/c1c(O)[nH]c(=S)[nH]c1=O,17.8µM,.,?,.,8.91µM,.
COC(=O)[C@]1(C)CC[C@@]2(C)CC[C@@]3(C)C4=CCc5c(cc(O)c(O)c5C)[C@]4(C)CC[C@@]3(C)C2C1 (stereo partly specified),?,.,16µM,?,.,/
CN1CCC2(CC1)N=C(c1ccc(F)cc1)C(=S)N2,12.6µM,.,.,.,79.4µM,/
COc1cc2c(cc1OC)[C@@H]1C(=O)c3ccc4oc(C(C)C)cc4c3OC1CO2 (stereo partly specified),5µM,.,0.32µM,/,.,/
CN1C2CCCC1CC(=O)C2,.,/,.,/,.,/
Cc1cc(OCC(=O)NCC(O)c2ccccc2)c2c3c(c(=O)oc2c1)CCCC3 (stereo unspecified),.,/,.,.,.,.
CCCCCCCCCCCCCCCC[n+]1ccccc1,?,.,16µM,.,50µM!,.
Nc1cc(Cl)c2nonc2c1[N+](=O)[O-],2µM,.,2.82µM,.,.,.
ClC(Cl)=C(Cl)Cl,.,/,.,/,/,/
CSCC[C@H](NC(=O)[C@H](Cc1ccccc1)NC(=O)CNC(=O)CNC(=O)[C@@H](N)Cc1ccc(O)cc1)C(=O)O,/,.,/,/,.,/
C=CCSC1=N/C(=C\c2cc(OC)c3c(c2)OCO3)C(=O)S1,.,.,.,.,18µM,.
O=C(/C=C/c1ccc(Cl)cc1)N[C@@]12CCC(=O)[C@@H]3Oc4c(O)ccc5c4[C@@]31CCN(CC1CC1)C2C5,/,.,/,/,.,/
CC(=O)NCC(N)C(=O)c1ccc(Cl)c(Cl)c1 (stereo unspecified),/,/,/,.,/,.
C/C=C1\C2C=C(C)C[C@@]1(N)c1ccc(=O)[nH]c1C2,.,.,.,/,.,/
CC(=O)OC[C@]12C[C@H](OC(=O)CC(C)C)C(C)=C[C@H]1O[C@H]1[C@H](O)[C@@H](OC(C)=O)[C@@]2(C)[C@]12CO2,0.025µM,.,.,/,.,/
N#Cc1nn(-c2c(Cl)cc(C(F)(F)F)cc2Cl)c(N)c1S(=O)C(F)(F)F (stereo unspecified),?,.,20µM,/,.,/
O=C1NC(=O)N(Cc2ccco2)C(=O)/C1=C/c1ccc(-c2cccc([N+](=O)[O-])c2)o1,.,?,?,.,20µM,.
Cc1cc(OCC(=O)OC(C)C)c2c3c(c(=O)oc2c1)CCCC3,.,.,.,.,.,35.5µM
O=C(O)c1ccccc1SSc1ccccc1C(=O)O,.,/,.,.,?,/
CNCCc1ccc(O)c(O)c1,/,.,/,.,56µM,.
SMILES,RORg inh,Epigenetic reg,VP16 counter,PINK1 expr mod,Sfp inh,ClpP mod
C[C@H]1CNC(=O)c2c(C(=O)N3CCN(C(=O)OC(C)(C)C)CC3)ncn21,/,/,/,?,/,.
COc1ccc(CCNC(=O)c2c(N)n(CCN3CCOCC3)c3nc4ccccc4nc23)cc1OC,.,.,.,.,.,.
CC(=O)c1ccc2c(c1)C1C(Cl)C(Sc3ccccc3[N+](=O)[O-])CC1C(C(=O)O)N2 (stereo unspecified),.,.,.,.,56µM,.
COc1cc2c(cc1O)[C@H]1Cc3ccc(OC)c(O)c3CN1CC2,?,.,.,/,.,/
CCCN(CCC)c1c([N+](=O)[O-])cc(C(F)(F)F)cc1[N+](=O)[O-],.,.,.,.,.,/
CC1=C[C@H]2[C@]3(O)C(C=C(CO)C[C@]2(O)C1=O)[C@@H]1C(C)(C)[C@]1(O)[C@H](O)[C@H]3C (stereo partly specified),.,/,.,/,.,/
Cn1c(O)c(/C=C2\C=c3ccccc3=NC2=O)c(=O)n(C)c1=O,.,/,.,.,45µM,.
Cc1cc(C(=O)Cn2nnc(-c3ccc(Cl)cc3)n2)c(C)n1-c1ccccc1,?,.,22.4µM,.,.,.
CCCOc1ccc(C(=O)NC(=S)N2C[C@H]3C[C@H](C2)c2cccc(=O)n2C3)cc1,8.9µM,/,?,.,45µM,.
O=C(NCc1ccc(C(=O)N2CCC3(CC2)OCCO3)cc1)c1ccc2c(c1)OCO2,.,.,.,.,.,.
COC(=O)C(C)Oc1cc(C)cc2oc(=O)c3c(c12)CCCC3 (stereo unspecified),.,.,.,.,.,25.1µM
Cc1c(N=Cc2c(O)n(CCc3ccccc3)c(=O)[nH]c2=O)c(=O)n(-c2ccccc2)n1C,.[0.365 µM],.,/,.,.,.
CN1C(=O)C(=Cc2cccnc2)C(=O)N(C)C1=O,.,.,.,.,40µM,.
CC[C@@]1(O)C(=O)OCc2c1cc1n(c2=O)Cc2cc3c(O)cccc3nc2-1,0.35µM,.,?,/,?,/
O=C(CCl)Nc1nccs1,?,.,12.6µM,.,.,.
C[C@]12CC[C@@H]3c4ccc(O[C@@H]5O[C@H](C(=O)O)[C@@H](O)[C@H](O)[C@H]5O)cc4CC[C@H]3[C@@H]1C[C@@H](O)[C@@H]2O,.,.,.,.,79.4µM,.
O=C1NC(=O)C(=Cc2ccc(N3CCN(C(=O)c4ccccc4)CC3)c([N+](=O)[O-])c2)C(=O)N1,.,.,.,.,28µM,/
S=c1nc(-c2ccccc2)n(-c2ccccc2)[nH]1,10µM,/,?,.,.,.
CC(C)C[C@H](NC(=O)[C@H](CC(C)C)NC(=O)[C@H](Cc1ccccc1)NC(=O)[C@@H](N)Cc1ccc(O)cc1)C(=O)N[C@@H](CCCN=C(N)N)C(=O)N[C@@H](CC(N)=O)C(=O)N1CCC[C@H]1C(=O)O,.,/,.,/,.,/
CCCC(Cn1cncn1)c1ccc(Cl)cc1Cl (stereo unspecified),.,/,.,/,.,/
S=c1[nH]c2cc(Br)cnc2[nH]1,.,.,.,.,22µM,.
CC1(C)[C@@H](O)C[C@H]2[C@](C)(O)[C@@H]3CC[C@H]4[C@@H](O)[C@@]3(C[C@@H](O)[C@@]21O)C[C@@]4(C)O,/,.,/,/,.,/
Cc1ccc2ccccc2c1NC(=O)CNC1CCCCC1,.,.,.,.,.,.
Cc1ccccc1Cn1cnc2c(oc3ccccc32)c1=O,3.98µM,.,.,.,.,?
O=c1[nH]c(=S)n(Cc2ccc(F)cc2)c(O)c1C=NCC1CCCO1 (stereo unspecified),.,.,.,/,.,.
CCOC(=O)c1c(-n2c(C)cc(/C=C3/C(=O)NC(=O)N(CC)C3=O)c2C)sc2c1CCCC2,/,/,/,.,/,.
Cn1c(O)c(/C=C2\C=Nc3ccccc32)c(=O)n(C)c1=O,.,/,.,.,.,.
CCCCCCn1c(N)c(C(=O)NCCN2CCOCC2)c2nc3ccccc3nc21,?,.,?,.,.,25µM

# Assay outcomes (PubChem)
